Our source for the IC50, outcome and CC50 values is PubChem BioAssay AID1332 (Southern Research Institute, 2008).

Converted amounts (≈) assume the structure as drawn. In all, about 1,100 compounds went through this assay and about 170 (15%) were called active. How the calls were made is not given here. These entries were drawn from the full list.

This assay is described as follows: Mycobacterium tuberculosis H37Rv growth inhibition, confirmatory dose response, cytotoxicity (AID 1332).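 On CC50: Vero cells exposed to compounds for 72 hours.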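 On IC50: bacteria incubated 7 days before adding Alamar blue readout reagent.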 Conditions: M. tuberculosis H37Rv growth inhibition; CC50: measured here: Vero cell cytotoxicity; IC50: measured here: IC50 H37Rv replicates.
The term IC50 denotes the midpoint of a concentration-inhibition curve. Low values mean inhibition by little substance, high ones a need for much substance. Consider `CC1(C)OC(=O)NC1=O`, for which the IC50 is greater than 20 µg/mL and the compound was classed as inactive.
The matching figures for `CO[C@H]1C=C2CCN(C)[C@H]2C2c3cc4c(cc3C(=O)O[C@@H]21)OCO4` (stereo not given in full): greater than 20 µg/mL and “inactive”.
On to `CCCNC(C)C(=O)Nc1c(C)csc1C(=O)OC` (stereo not given), for which the IC50 was greater than 20 µg/mL and the compound was called inactive.
The matching figures for `COc1cc(NS(=O)(=O)c2ccc(N)cc2)nc(OC)n1`: 12.6 µg/mL (≈ 40.7 µM) and “active”.
The matching figures for `O=C1N=C(O)CN1/N=C/c1ccc(-c2ccc([N+](=O)[O-])cc2)o1`: greater than 20 µg/mL and “inactive”.
The matching figures for `CC1CS(=O)(=O)CCN1N=Cc1ccc([N+](=O)[O-])o1` (stereo not given): 2.74 µg/mL (≈ 9.55 µM) and “active”.
With `O=C1OC(CN2CCOCC2)CN1/N=C/c1ccc([N+](=O)[O-])o1` (stereo not given), the 50% inhibitory concentration (IC50) is greater than 20 µg/mL and the compound was called inactive.
The matching figures for `CC1(C)S[C@@H]2[C@H](NC(=O)[C@H](N)c3ccccc3)C(=O)N2[C@H]1C(=O)OC1OC(=O)c2ccccc21` (stereo not given in full): greater than 20 µg/mL and “inactive”.
In the case of `NC(N)=NS(=O)(=O)c1ccc(N)cc1`, the IC50 was greater than 20 µg/mL and the compound was called inactive.
The matching figures for `CCN(CC)CCOC(=O)C(c1ccccc1)c1ccccc1`: greater than 20 µg/mL and “inactive”.
The matching figures for `CN1CCc2c(c3ccccc3n2Cc2ccccc2)C1`: greater than 20 µg/mL and “inactive”.
Take `CN1CCCCC1CCN1c2ccccc2Sc2ccc(S(C)=O)cc21` (stereo not given): the IC50 is greater than 20 µg/mL and the compound was called inactive.
With `CN[C@H](CC(C)C)C(=O)N[C@H]1C(=O)N[C@@H](CC(N)=O)C(=O)N[C@H]2C(=O)N[C@H]3C(=O)N[C@H](C(=O)N[C@H](C(=O)O)c4cc(O)cc(O)c4-c4cc3ccc4O)[C@H](O)c3ccc(c(Cl)c3)Oc3cc2cc(c3O[C@@H]2OC(CO)[C@@H](O)[C@H](O)[C@H]2O[C@H]2C[C@](C)(N)[C@H](O)[C@H](C)O2)Oc2ccc(cc2Cl)[C@H]1O` (stereo not given in full), the IC50 was 1.06 µg/mL (≈ 0.732 µM) and the compound was called active.
The matching figures for `Cc1n[nH]c(=O)[nH]c1=O`: greater than 20 µg/mL and “inactive”.
For the compound `CCC[C@@H]1C[C@@H](C(=O)N[C@@H](C2O[C@H](SC)[C@H](O)[C@@H](O)[C@H]2O)[C@H](C)Cl)N(C)C1` (stereo not given in full), the IC50 stood at 0.395 µg/mL (≈ 0.929 µM) and the result was active.
As for `CCC[C@@H]1C[C@@H](C(=O)N[C@@H]([C@H]2O[C@H](SC)[C@H](O)[C@@H](O)[C@@H]2O)[C@@H](C)O)N(C)C1`, the IC50 is 11.6 µg/mL (≈ 28.5 µM) and the compound was called active.
The matching figures for `C[C@]12C=CC(=O)C=C1CC[C@@H]1[C@@H]2[C@@H](O)C[C@@]2(C)[C@H]1CC[C@]2(O)C(=O)CO`: greater than 20 µg/mL and “inactive”.
The matching figures for `CCC(=O)OC1(C(=O)CCl)[C@@H](C)C[C@H]2[C@@H]3CCC4=CC(=O)C=C[C@]4(C)[C@@]3(F)[C@@H](O)C[C@@]21C` (stereo not given in full): greater than 20 µg/mL and “inactive”.
The matching figures for `CC(C)NC[C@@H](O)COc1cccc2ccccc12`: greater than 20 µg/mL and “inactive”.
Consider `CN(C)[C@@H]1C(=O)C(C(=O)NCN2CCCC2)=C(O)[C@@]2(O)C(=O)C3=C(O)c4c(O)cccc4[C@@](C)(O)C3CC12` (stereo not given in full), for which the IC50 is greater than 20 µg/mL and the call was inactive.
With `COC(=O)C1=CO[C@@H](C)[C@H]2CN3CCc4c([nH]c5ccccc45)[C@@H]3C[C@H]12`, the IC50 was greater than 20 µg/mL and the compound was classed as inactive.
The matching figures for `NCc1ccccc1CC(=O)N[C@@H]1C(=O)N2C(C(=O)O)=C(CSc3nnnn3CC(=O)O)CS[C@H]12`: 13.8 µg/mL (≈ 26.6 µM) and “active”.
The matching figures for `CNCC(O)C(O)C(O)C(O)CO` (stereo not given): greater than 20 µg/mL and “inactive”.
For `CCOC(=O)Nc1ccc2c(c1)N(C(=O)CCN1CCOCC1)c1ccccc1S2`, the IC50 is greater than 20 µg/mL and the compound was classed as inactive.
The matching figures for `O=c1cc(-c2ccc(O)cc2)oc2c(C3O[C@H](CO)[C@@H](O)[C@H](O)[C@H]3O)c(O)cc(O)c12` (stereo not given in full): greater than 20 µg/mL and “inactive”.
The matching figures for `COc1ccc(C(=O)c2ccccc2)c(O)c1`: greater than 20 µg/mL and “inactive”.
The matching figures for `COc1cc(N)c(Cl)cc1C(=O)N[C@H]1CCN(CCCOc2ccc(F)cc2)C[C@H]1OC`: 9.3 µg/mL (≈ 20 µM) and “active”.
Take `CC1(C)S[C@@H]2[C@H](NC(=O)C(C(=O)O)c3ccsc3)C(=O)N2[C@H]1C(=O)O` (stereo not given in full): the IC50 was greater than 20 µg/mL and the compound was classed as inactive.
The matching figures for `CC(=O)N(CC(O)CN(C(C)=O)c1c(I)c(C(=O)NCC(O)CO)c(I)c(C(=O)NCC(O)CO)c1I)c1c(I)c(C(=O)NCC(O)CO)c(I)c(C(=O)NCC(O)CO)c1I` (stereo not given): greater than 20 µg/mL and “inactive”.
The matching figures for `C[C@H](O)C(=O)Nc1c(I)c(C(=O)NC(CO)CO)c(I)c(C(=O)NC(CO)CO)c1I`: greater than 20 µg/mL and “inactive”.
On to `Cc1onc(-c2ccccc2Cl)c1C(=O)N[C@@H]1C(=O)N2[C@@H]1SC(C)(C)[C@@H]2C(=O)O`, for which the IC50 was greater than 20 µg/mL and the call was inactive.
Take `N=C(N=C(N)N)N1CCOCC1`: the IC50 was greater than 20 µg/mL and the call was inactive.
The CC50 is the concentration that lowers cell viability or growth by half. `COc1cc(/C=C/C(=O)N2CCC=CC2=O)cc(OC)c1OC`: the CC50 amounted to 1.53 µg/mL (≈ 4.82 µM), the IC50 came to 11.4 µg/mL (≈ 36.1 µM) and the compound was called active.
On to `Cc1c(N)c(=O)n(-c2ccccc2)n1C`, for which the IC50 was greater than 20 µg/mL and the compound was classed as inactive.
The matching figures for `CC(C)(C)CC(C)(C)c1ccc(OCCOCC[N+](C)(C)Cc2ccccc2)cc1`: 8 µg/mL and “active”.
As for `CC(=O)[C@H]1CC[C@H]2[C@@H]3C=CC4=CC(=O)CC[C@@]4(C)[C@@H]3CC[C@]12C`, the IC50 is greater than 20 µg/mL and the compound was classed as inactive.
Regarding `CNCCC(Oc1ccc(C(F)(F)F)cc1)c1ccccc1` (stereo not given), the CC50 was greater than 6 µg/mL, the IC50 is 9.88 µg/mL (≈ 32 µM) and the compound was called active.
With `O=C(O)C1CCCNC1` (stereo not given), the IC50 was greater than 20 µg/mL and the call was inactive.
On to `C=C1c2c(Cl)ccc(O)c2C(O)=C2C(=O)[C@]3(O)C(O)=C(C(N)=O)C(=O)[C@@H](N(C)C)[C@@H]3[C@@H](O)C12` (stereo not given in full), for which the CC50 is greater than 6 µg/mL, the IC50 came out at 3.86 µg/mL (≈ 8.1 µM) and the call was active.
With `CC(C(=O)O)c1ccc(N2Cc3ccccc3C2=O)cc1` (stereo not given), the IC50 is greater than 20 µg/mL and the compound was called inactive.
The matching figures for `CCCCOc1cc(C(=O)NCCN(CC)CC)c2ccccc2n1`: greater than 20 µg/mL and “inactive”.
As to `CC(N)CCCC(C)(C)O` (stereo not given), the IC50 is greater than 20 µg/mL and the outcome was inactive.
On to `C=C(C)[C@@H]1CC[C@]2(CO)CC[C@]3(C)[C@H](CC[C@@H]4[C@@]5(C)CC[C@H](O)C(C)(C)[C@@H]5CC[C@]43C)[C@@H]12`, for which the CC50 was greater than 6 µg/mL, the IC50 is greater than 20 µg/mL and the compound was called inactive.
In the case of `C[C@@H]1CC[C@@]2(NC1)O[C@H]1C[C@H]3[C@@H]4CC=C5C[C@@H](O)CC[C@]5(C)[C@H]4CC[C@]3(C)[C@H]1[C@@H]2C`, the IC50 is greater than 20 µg/mL and the call was inactive.
In the case of `CC1(C)S[C@@H]2[C@H](NC(=O)[C@H](N)c3ccccc3)C(=O)N2[C@H]1C(=O)O`, the IC50 is greater than 20 µg/mL and the compound was classed as inactive.
Consider `COc1ncnc(NS(=O)(=O)c2ccc(N)cc2)c1OC`, for which the IC50 was greater than 20 µg/mL and the compound was classed as inactive.
Regarding `CC(C(=O)O)c1ccc(C(=O)c2ccccc2)s1` (stereo not given), the IC50 is greater than 20 µg/mL and the compound was classed as inactive.
The matching figures for `CN(C)[C@@H]1C(=O)C(C(N)=O)=C(O)[C@@]2(O)C(=O)C3=C(O)c4c(O)cccc4[C@@](C)(O)[C@H]3[C@H](O)[C@@H]12`: greater than 20 µg/mL and “inactive”.
On to `CNCC(O)c1ccc(OC(=O)C(C)(C)C)c(OC(=O)C(C)(C)C)c1` (stereo not given), for which the IC50 is greater than 20 µg/mL and the compound was classed as inactive.
As for `C=C1c2cccc(O)c2C(O)=C2C(=O)[C@]3(O)C(O)=C(C(N)=O)C(=O)[C@@H](N(C)C)[C@@H]3[C@@H](O)[C@H]12`, the IC50 was greater than 17.9 µg/mL and the result was active.
The matching figures for `C[C@H]1c2cccc(O)c2C(O)=C2C(=O)C3(O)C(O)=C(C(N)=O)C(=O)[C@@H](N(C)C)[C@@H]3[C@@H](O)[C@@H]21` (stereo not given in full): 2.44 µg/mL (≈ 5.49 µM) and “active”.
The matching figures for `CN(C)[C@@H]1C(=O)C(C(N)=O)=C(O)[C@@]2(O)C(=O)C3=C(O)c4c(O)ccc(Cl)c4[C@@](C)(O)C3C[C@@H]12` (stereo not given in full): 13.2 µg/mL (≈ 27.5 µM) and “active”.
The matching figures for `CCCCN(CCCC)CCCOC(=O)c1ccc(N)cc1`: greater than 20 µg/mL and “inactive”.
